Results: PubChem BioAssay AID1159580 (chemical genetic matrix, 2015)
Screen size: about 5,500 compounds; about 2,000 (36%) were called active. Roughly 18% stayed inconclusive and do not appear here. No stated cut-off is given here; in the data, active means normalized growth mostly below about 0.91 (no sharp cut-off); inconclusive means no clear call, values can overlap the other calls; inactive means mostly above about 0.92. This is one part of the list.

Assay: chemical genetic growth profiling, strain panel (AID 1159580);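 further: tested at 20 µM; growth read once vehicle control cultures reached saturation at 30 °C; 1 = growth at the plate median or of vehicle wells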
Details: growth OD

Measured: normalized growth

COC(=O)C[C@H]1C(C)(C)[C@@H](OC(C)=O)[C@@H]2CC3=C4CC(=O)O[C@@H](c5ccoc5)[C@]4(C)CCC3[C@@]1(C)C2=O (some centres not stated)
inactive: S. cerevisiae deletion strains, locus YJR066W, strain TOR1, stronger effect = lower value 0.954 | S. cerevisiae deletion strains, locus YJR075W, strain HOC1, stronger effect = lower value 0.997 | S. cerevisiae deletion strains, locus YKL009W, strain mrt4, stronger effect = lower value 0.986 | S. cerevisiae deletion strains, locus YKL068W, stronger effect = lower value 1 | S. cerevisiae deletion strains, locus YKL085W, strain MDH1 (second series), stronger effect = lower value 0.993 | S. cerevisiae deletion strains, locus YKL085W, strain MDH1, stronger effect = lower value 0.993 | S. cerevisiae deletion strains, locus YKL160W, strain elf1, stronger effect = lower value 1.02 | S. cerevisiae deletion strains, locus YKR001C, strain vps1, stronger effect = lower value 1.01 | S. cerevisiae deletion strains, locus YKR026C, strain gcn3, stronger effect = lower value 0.992 | S. cerevisiae deletion strains, locus YKR091W, strain srl3, stronger effect = lower value 0.996 | S. cerevisiae deletion strains, locus YLL001W, strain dnm1, stronger effect = lower value 0.949 | S. cerevisiae deletion strains, locus YLL026W, stronger effect = lower value 0.998 | S. cerevisiae deletion strains, locus YLL041C, strain sdh2, stronger effect = lower value 0.997 | S. cerevisiae deletion strains, locus YLR027C, strain aat2, stronger effect = lower value 0.998 | S. cerevisiae deletion strains, locus YLR039C, strain RIC1, stronger effect = lower value 0.993 | S. cerevisiae deletion strains, locus YLR058C, strain SHM2, stronger effect = lower value 1 | S. cerevisiae deletion strains, locus YLR102C, strain apc9, stronger effect = lower value 1.01 | S. cerevisiae deletion strains, locus YLR113W, strain HOG1, stronger effect = lower value 1.03 | S. cerevisiae deletion strains, locus YLR221C, strain rsa3, stronger effect = lower value 0.961 | S. cerevisiae deletion strains, locus YLR258W, strain gsy2, stronger effect = lower value 1.01 | S. cerevisiae deletion strains, locus YLR262C, strain YPT6 (second series), stronger effect = lower value 1.02 | S. cerevisiae deletion strains, locus YLR268W, strain sec22, stronger effect = lower value 0.993 | S. cerevisiae deletion strains, locus YLR320W, strain mms22, stronger effect = lower value 0.978 | S. cerevisiae deletion strains, locus YLR330W, strain CHS5, stronger effect = lower value 1 | S. cerevisiae deletion strains, locus YLR342W, strain FKS1 (second series), stronger effect = lower value 1.02 | S. cerevisiae deletion strains, locus YLR342W, strain FKS1, stronger effect = lower value 1.02 | S. cerevisiae deletion strains, locus YLR357W, strain rsc2, stronger effect = lower value 1.01 | S. cerevisiae deletion strains, locus YLR370C, strain arc18, stronger effect = lower value 0.986 | S. cerevisiae deletion strains, locus YLR371W, strain rom2, stronger effect = lower value 0.983 | S. cerevisiae deletion strains, locus YLR384C, strain iki3, stronger effect = lower value 0.985 | S. cerevisiae deletion strains, locus YLR418C, strain cdc73, stronger effect = lower value 1.04 | S. cerevisiae deletion strains, locus YML016C, strain PPZ1, stronger effect = lower value 0.992 | S. cerevisiae deletion strains, locus YML032C, strain rad52, stronger effect = lower value 0.974 | S. cerevisiae deletion strains, locus YML120C, strain ndi1, stronger effect = lower value 1.01 | S. cerevisiae deletion strains, locus YML124C, strain tub3, stronger effect = lower value 1.01 | S. cerevisiae deletion strains, locus YMR058W, strain fet3, stronger effect = lower value 0.993 | S. cerevisiae deletion strains, locus YMR078C, strain ctf18, stronger effect = lower value 1.01 | S. cerevisiae deletion strains, locus YMR125W, strain sto1, stronger effect = lower value 1.01 | S. cerevisiae deletion strains, locus YMR129W, stronger effect = lower value 0.988 | S. cerevisiae deletion strains, locus YMR205C, strain PFK2, stronger effect = lower value 1.02 | S. cerevisiae deletion strains, locus YMR223W, strain ubp8, stronger effect = lower value 0.998 | S. cerevisiae deletion strains, locus YMR231W, strain pep5, stronger effect = lower value 0.998 | S. cerevisiae deletion strains, locus YMR263W, strain SAP30, stronger effect = lower value 1.01 | S. cerevisiae deletion strains, locus YMR307W, strain GAS1, stronger effect = lower value 0.927 | S. cerevisiae deletion strains, locus YNL067W, strain RPL9B, stronger effect = lower value 1.01 | S. cerevisiae deletion strains, locus YNL071W, strain lat1, stronger effect = lower value 1 | S. cerevisiae deletion strains, locus YNL128W, strain TEP1, stronger effect = lower value 0.99 | S. cerevisiae deletion strains, locus YNL153C, strain GIM3, stronger effect = lower value 1.02 | S. cerevisiae deletion strains, locus YNL183C, strain NPR1, stronger effect = lower value 0.958 | S. cerevisiae deletion strains, locus YNL209W, strain ssb2, stronger effect = lower value 1 | S. cerevisiae deletion strains, locus YNL233W, strain BNI4, stronger effect = lower value 1.01 | S. cerevisiae deletion strains, locus YNL248C, strain rpa49, stronger effect = lower value 0.961 | S. cerevisiae deletion strains, locus YNL250W, strain rad50, stronger effect = lower value 1 | S. cerevisiae deletion strains, locus YNL271C, strain bni1, stronger effect = lower value 0.982 | S. cerevisiae deletion strains, locus YNL298W, strain CLA4, stronger effect = lower value 1.01 | S. cerevisiae deletion strains, locus YNL307C, strain MCK1, stronger effect = lower value 1.01 | S. cerevisiae deletion strains, locus YNL322C, strain KRE1 (second series), stronger effect = lower value 1.01 | S. cerevisiae deletion strains, locus YNR049C, strain mso1, stronger effect = lower value 0.994 | S. cerevisiae deletion strains, locus YNR052C, strain pop2, stronger effect = lower value 1.01 | S. cerevisiae deletion strains, locus YOL012C, strain htz1 1.31 | S. cerevisiae deletion strains, locus YOL147C, strain pex11, stronger effect = lower value 0.999 | S. cerevisiae deletion strains, locus YOR001W, strain rrp6, stronger effect = lower value 0.939 | S. cerevisiae deletion strains, locus YOR061W, strain CKA2, stronger effect = lower value 0.995 | S. cerevisiae deletion strains, locus YOR069W, strain VPS5, stronger effect = lower value 1 | S. cerevisiae deletion strains, locus YOR070C, strain gyp1, stronger effect = lower value 0.991 | S. cerevisiae deletion strains, locus YOR080W, strain dia2, stronger effect = lower value 0.987 | S. cerevisiae deletion strains, locus YOR083W, strain WHI5, stronger effect = lower value 1.02 | S. cerevisiae deletion strains, locus YOR106W, strain vam3, stronger effect = lower value 1.02 | S. cerevisiae deletion strains, locus YOR136W, strain idh2, stronger effect = lower value 0.987 | S. cerevisiae deletion strains, locus YOR144C, strain elg1, stronger effect = lower value 0.998 | S. cerevisiae deletion strains, locus YOR184W, strain ser1, stronger effect = lower value 0.987 | S. cerevisiae deletion strains, locus YOR231W, strain MKK1, stronger effect = lower value 0.988 | S. cerevisiae deletion strains, locus YOR265W, strain rbl2, stronger effect = lower value 1 | S. cerevisiae deletion strains, locus YOR270C, strain vph1, stronger effect = lower value 0.888 | S. cerevisiae deletion strains, locus YOR290C, strain snf2, stronger effect = lower value 1.03 | S. cerevisiae deletion strains, locus YOR316C, strain cot1, stronger effect = lower value 1.01 | S. cerevisiae deletion strains, locus YPL051W, strain arl3, stronger effect = lower value 1 | S. cerevisiae deletion strains, locus YPL078C, strain atp4, stronger effect = lower value 1.01 | S. cerevisiae deletion strains, locus YPL106C, strain sse1, stronger effect = lower value 1.04 | S. cerevisiae deletion strains, locus YPL240C, strain hsp82, stronger effect = lower value 1 | S. cerevisiae deletion strains, locus YPL256C, strain CLN2, stronger effect = lower value 0.983 | S. cerevisiae deletion strains, locus YPR119W, strain clb2, stronger effect = lower value 0.996 | S. cerevisiae deletion strains, locus YPR141C, strain kar3, stronger effect = lower value 1 | S. cerevisiae deletion strains, locus YPR163C, strain tif3, stronger effect = lower value 1 | S. cerevisiae deletion strains, locus YPR167C, strain met16, stronger effect = lower value 0.995 | S. cerevisiae deletion strains, strain wtn01, stronger effect = lower value 0.978 | S. cerevisiae strains, strain wild type, stronger effect = lower value 0.997
